# Data taken from PubChem BioAssay (NCATS).
# Results filed as inconclusive are left out. The source made the active and inactive calls. Unless noted, calls follow the shape of the dose curve; as a rule, active = well fitted curve in the direction sought with a large enough effect; inconclusive = small, poorly fitted or top-dose-only effect, or another doubt; inactive = no such curve, though single readings can be large; an effect the other way counts as inactive or inconclusive.
# What was measured:
# [1] = molecular target: Glucocorticoid receptor (Homo sapiens) (UniProt P04150); test: GR-GFP Redistribution (AID 450;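 active = compounds whose dose series gives a full or clear partial fitted curve of increased nuclear translocation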; also: potency is read from the fitted curve at half-maximal effect); conditions: U2OS GR-GFP nuclear translocation, laser cytometry, 2 h
# [2] = molecular target: Glucocorticoid receptor (Homo sapiens) (UniProt P04150); test: GR-EFC Redistribution (AID 451; calls by dose curve; also: potency is read from the fitted curve at half-maximal effect); conditions: CHO-K1 GR-EFC translocation, beta-gal luminescence, 2 h
# Procedure, shortened: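 CHO-K1 cells stably expressing nuclear-localized β-gal enzyme acceptor and GR fused C-terminally to the enzyme donor fragment; ligand-driven nuclear translocation restores β-gal by complementation. Compounds titrated up to 46 uM final, 2 h at 37 °C; luminescence read.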
# [3] = molecular target: Mitogen-activated protein kinase 10 (Mus musculus) (UniProt Q61831); test: JNK3 AlphaScreen Assay (AID 530; active = well fitted curve in either direction with a large enough effect, not every such curve was filed as active;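 also: kinase came from lysate of stimulated human HepG2 cells; signal reports phosphorylation of biotinylated GST-cJun 1-79 at Ser73 with 10 µM ATP; % is scaled to controls: 0 for no effect and ±100 for the full control effect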); conditions: JNK3 lysate, c-Jun phosphorylation; series mostly up to 57.1 µM
# Procedure, shortened: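 Inhibitors reduce antibody binding to phosphorylated biotin-cJun, lowering AlphaScreen luminescence. Lysates from HepG2 cells pre-activated by IL-1beta plus TNF-alpha supplied JNK3; compounds were titrated.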
# [4] = molecular target: Cytochrome P450 2C19 (Homo sapiens) (UniProt P33261); test: qHTS Assay for Inhibitors and Substrates of Cytochrome P450 2C19 (AID 899); conditions: recombinant CYP2C19, luciferin-H EGE luminescence; series mostly up to 57.1 µM; also: potency is read from the fitted curve at half-maximal effect; nearly all actives have a fitted effect of over 60% in size
# Procedure, shortened: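 In 50mM KPO4, the reaction held 5nM enzyme and KM-level (10uM) Luciferin-H EGE; it ran 60 min at 37C after NADPH regeneration and a 10 min compound preincubation. Luminescence values were scaled to 57uM ketoconazole as complete inhibition.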
# [5] = molecular target: Ubiquitin carboxyl-terminal hydrolase 1 (Homo sapiens) (UniProt O94782); test: Inhibitors of USP1/UAF1: Pilot qHTS (AID 504865); conditions: purified USP1/UAF1, Ub-rhodamine cleavage fluorescence; series mostly up to 114 µM;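 also: rhodamine fluorescence freed from ubiquitin-rhodamine substrate followed over time; top concentration of the series differs between compounds; % is scaled to controls: 0 for no effect and ±100 for the full control effect; nearly all actives have a fitted effect of over 35% in size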
# Procedure, shortened: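 Kinetic fluorescence assay: 1nM USP1/UAF1, 15 min compound preincubation, then 150nM Ub-Rho; 480/540 nm.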
# [6] = molecular target: DNA dC->dU-editing enzyme APOBEC-3G (Homo sapiens) (UniProt Q9HC16); test: qHTS for inhibitors of Vif-A3G interactions: Validation (AID 588379); conditions: Vif-A3G protein interaction assay; series mostly up to 46.1 µM; also: 0% is about no effect
# Procedure, shortened: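 HeLa cells stably expressing Vif and A3G-eYFP, 700 cells/well, incubated overnight at 37 deg C, then exposed to compound overnight at 37 deg C. Inhibition of Vif-mediated degradation read as increased yellow fluorescence (Ex 488/Em 500-530) by laser-scanning cytometry.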
# [7] = molecular target: Cytochrome P450 1A2 (Homo sapiens) (UniProt P05177); test: p450-cyp1a2 (AID 410; calls by dose curve; also: potency is read from the fitted curve at half-maximal effect;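 as to activity change, negative = inhibition: -100% = full effect of reference inhibitor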); conditions: recombinant CYP1A2, luciferin-ME demethylation, luminescence; series mostly up to 57 µM
# Procedure, shortened: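 20nM CYP1A2 with 100uM Luciferin-ME (at Km) in 100mM KPO4; compound preincubated 10 min, NADPH regeneration added, 60 min at room temperature. Luciferin quantified by luminescence after detection reagent; normalized to 57 uM furafylline.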
# [8] = molecular target: Cytochrome P450 3A4 (Homo sapiens) (UniProt P08684); test: qHTS Assay for Inhibitors and Substrates of Cytochrome P450 3A4 (AID 884); conditions: recombinant CYP3A4, Luciferin-PPXE luminescence; series mostly up to 57.1 µM; also: nearly all actives have a fitted effect of over 50% in size; also: potency is read from the fitted curve at half-maximal effect; as to activity change, negative = inhibition: % is scaled to controls: 0 for no effect and ±100 for the full control effect
# Procedure, shortened: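 20 nM human CYP3A4 with 25 uM Luciferin-PPXE (at KM) in 200 mM KPO4, preincubated 10 min with compound; NADPH regeneration started a 60 min RT reaction. Luciferin detected by luminescence, normalized to 57 uM ketoconazole as full inhibition.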
# [9] = molecular target: Cytochrome P450 3A4 (Homo sapiens) (UniProt P08684); test: qHTS Assay for Activators of Cytochrome P450 3A4 (AID 885); conditions: recombinant CYP3A4, Luciferin-PPXE luminescence, 60 min; series mostly up to 57.1 µM; also: nearly all actives have a fitted effect of over 65% in size
# Procedure, shortened: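 20nM CYP3A4 + 25uM Luciferin-PPXE (=KM), 200mM KPO4; cpd 10 min RT; NADPH regen, 60 min RT; stop w/ detection buffer, 20 min; luminescence. Normalized to 57 uM ketoconazole.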
# [10] = Confirmation and Secondary Assay for Modulators of Hemoglobin Beta Chain Splicing at IVS2 654 locus (AID 910); conditions: HeLa EGFP-654 splicing reporter, GFP fluorescence, 48 h; series mostly up to 46.1 µM;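 also: per-well total GFP intensity by laser scanning cytometry after 2-day treatment; % of control where 0% means no effect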
# Procedure, shortened: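 HeLa cells stably carrying EGFP interrupted by mutant beta-globin IVS2-654 intron (CMV-driven) were treated with compound for 2 days at 37C; corrected splicing was scored as total peak GFP intensity per well (488 nm excitation, 500-520 nm emission).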
# [11] = Confirmation and Secondary Assay for Modulators of Hemoglobin Beta Chain Splicing at IVS2 705 locus (AID 930); conditions: HeLa EGFP-705 splicing reporter, GFP fluorescence, 48 h; series mostly up to 46.1 µM;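 also: HeLa cells stably expressing the EGFP-705 splicing reporter; GFP fluorescence per well restored by corrected splicing of the IVS2-705 intron in EGFP; % of control where 0% means no effect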
# Procedure, shortened: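 Fluorescence gain (488 nm laser, 500-520 nm PMT) reflects restored correct splicing of a mutant IVS2-705 intron inside EGFP in stably transfected HeLa cells after 2-day compound treatment.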
# [12] = molecular target: N-terminal Xaa-Pro-Lys N-methyltransferase 1 (Homo sapiens) (UniProt Q9BV86); test: Confirmatory qHTS for Inhibitors of N-terminal methyltransferase 1 (NTMT1): MTaseGlo Assay (AID 1645874); conditions: NTMT1 enzyme, MTase-Glo SAH luminescence; series mostly up to 100 µM; also: potency is read from the fitted curve at half-maximal effect; nearly all actives have a fitted effect of over 65% in size
# Procedure, shortened: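 Luminescent MTase-Glo read-out of SAH. 125 nM NTMT1, 100 uM SAM, 1 uM SPKRIA substrate, 30 min RT reaction after 15 min compound preincubation. Normalized to no-enzyme and DMSO controls; Hill fit.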
# [13] = molecular target: Cytochrome P450 2C9 (Homo sapiens) (UniProt P11712); test: qHTS Assay for Inhibitors and Substrates of Cytochrome P450 2C9 (AID 883); conditions: recombinant CYP2C9, luciferin-H luminescence, 60 min; series mostly up to 57.1 µM; also: potency is read from the fitted curve at half-maximal effect; nearly all actives have a fitted effect of over 60% in size
# Procedure, shortened: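 CYP2C9 deoxyluciferin hydroxylation, 37C, 60 min with NADPH regeneration; 10nM enzyme, 100uM Luciferin-H (KM). Glo detection reagent stopped reaction; luminescence normalized to sulphaphenazole (57uM) full inhibition.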
# [14] = AP1 Signaling Pathway (AID 357; active = well fitted curve in either direction with a large enough effect, not every such curve was filed as active;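 also: ME-180 reporter cells stimulated with EGF at its EC50 level; % is scaled to controls: 0 for no effect and ±100 for the full control effect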); conditions: ME-180 (cervical carcinoma) AP-1-bla reporter, EGF-induced, beta-lactamase ratio, 5 h
# Procedure, shortened: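 Read-out was the 460nm/530nm emission ratio (excitation 405nm) after CCF4 loading for 2.5 hours at room temperature. Cells carried an AP-1-driven beta-lactamase reporter, were stimulated with EC50 EGF plus compound for 5 hours, and AC50 values came from titrations.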
# [15] = molecular target: Voltage-gated inwardly rectifying potassium channel KCNH2 (Homo sapiens) (UniProt Q12809); test: qHTS Assay for Small Molecule Inhibitors of the Human hERG Channel Activity (AID 588834); conditions: U2OS BacMam hERG, FluxOR thallium flux fluorescence; series mostly up to 46.1 µM;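 also: lower thallium flux fluorescence means stronger hERG block; nearly all actives have a fitted effect of over 50% in size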; also: potency is read from the fitted curve at half-maximal effect; as to activity change, negative = inhibition: top concentration of the series differs between compounds; % is scaled to controls: 0 for no effect and ±100 for the full control effect
# Procedure, shortened: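 Measured: FluxOR fluorescence after thallium stimulation in U2OS cells transduced with hERG by baculovirus. Compounds pre-incubated around 10 min; medium Opti-MEM with 2% FCS. AC50 from Hill equation.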
# [16] = qHTS profiling of the MIPE4 collection as inhibitors of Plasmodium falciparum (3D7) proliferation (AID 743344; call rule not given here;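 also: scaled between DMSO vehicle wells and 0.29 µM artemisinin as full inhibition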); conditions: P. falciparum 3D7 in erythrocytes, SYBR Green DNA fluorescence, 72 h; at 28.5 µM (top of the series)
# Procedure, shortened: (§1)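 Erythrocytes infected with P. falciparum (0.3% parasitemia, 2.5% hematocrit) incubated with compounds 72 h at 37 C, 5% CO2. Lysis with saponin/Triton buffer containing SYBR Green I, overnight at room temperature in the dark; DNA fluorescence (485/535 nm) normalised to 0.29 uM artemisinin and DMSO.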
# [17] = qHTS profiling of the MIPE4 collection as inhibitors of Plasmodium falciparum (DD2) proliferation (AID 743345; call rule not given here); conditions: P. falciparum Dd2 in erythrocytes, SYBR Green DNA, 72 h; at 28.5 µM (top of the series)
# Procedure, shortened: as §1
# [18] = qHTS profiling of the MIPE4 collection as inhibitors of Plasmodium falciparum (DD2) proliferation (Rep 2) (AID 743346; call rule not given here); conditions: P. falciparum Dd2 in erythrocytes, SYBR Green DNA, 72 h; at 28.5 µM (top of the series)
# Procedure, shortened: as §1
# [19] = qHTS profiling of the MIPE4 collection as inhibitors of Plasmodium falciparum (HB3) proliferation (AID 743347; call rule not given here;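 also: plate controls were DMSO vehicle wells for no effect and artemisinin wells for full effect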); conditions: P. falciparum HB3 in erythrocytes, SYBR Green DNA, 72 h; at 28.5 µM (top of the series)
# Procedure, shortened: as §1
# [20] = qHTS Assay for Lipid Storage Modulators (AID 1519; calls by dose curve); conditions: Drosophila S3 cells, BODIPY lipid droplet/cell ratio, laser cytometry, cells loaded with oleic acid
# Procedure, shortened: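 Cells seeded at 5,000 per well were treated with compounds over a concentration series and loaded with oleic acid (400 uM, as added). Lipid droplet fluorescence (488 nm excitation, 500-530 nm channel) was read by laser-scanning cytometry and normalized to 20 uM Triacsin C.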
# Chain of DNA dC->dU-editing enzyme APOBEC-3G (Homo sapiens) (Q9HC16 whole entry, looked up): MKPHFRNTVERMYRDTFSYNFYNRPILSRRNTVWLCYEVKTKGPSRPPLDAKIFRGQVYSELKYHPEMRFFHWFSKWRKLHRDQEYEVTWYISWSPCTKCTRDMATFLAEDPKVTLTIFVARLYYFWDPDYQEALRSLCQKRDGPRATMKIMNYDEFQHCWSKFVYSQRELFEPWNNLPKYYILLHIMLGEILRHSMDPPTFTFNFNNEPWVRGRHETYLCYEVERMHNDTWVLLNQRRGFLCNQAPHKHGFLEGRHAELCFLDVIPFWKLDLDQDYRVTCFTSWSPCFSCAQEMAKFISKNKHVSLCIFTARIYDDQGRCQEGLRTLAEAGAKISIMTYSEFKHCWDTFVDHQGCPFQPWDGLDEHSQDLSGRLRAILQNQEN
# Chain of Cytochrome P450 1A2 (Homo sapiens) (P05177 whole entry, looked up): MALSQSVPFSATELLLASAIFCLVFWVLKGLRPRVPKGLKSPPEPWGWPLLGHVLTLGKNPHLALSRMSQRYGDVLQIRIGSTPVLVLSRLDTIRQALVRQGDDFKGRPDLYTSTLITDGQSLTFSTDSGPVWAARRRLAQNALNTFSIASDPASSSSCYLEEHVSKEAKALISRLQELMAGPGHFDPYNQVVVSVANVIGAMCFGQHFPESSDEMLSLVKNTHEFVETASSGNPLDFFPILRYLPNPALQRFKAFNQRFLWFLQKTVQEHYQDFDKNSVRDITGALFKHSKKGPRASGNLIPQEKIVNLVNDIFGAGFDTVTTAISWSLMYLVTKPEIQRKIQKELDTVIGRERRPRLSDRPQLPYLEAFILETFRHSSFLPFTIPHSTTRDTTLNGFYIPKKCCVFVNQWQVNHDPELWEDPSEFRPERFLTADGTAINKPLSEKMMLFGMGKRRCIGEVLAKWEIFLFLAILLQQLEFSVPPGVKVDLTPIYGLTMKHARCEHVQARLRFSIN
# Chain of Glucocorticoid receptor (Homo sapiens) (P04150 whole entry, looked up, the tested form may be a part): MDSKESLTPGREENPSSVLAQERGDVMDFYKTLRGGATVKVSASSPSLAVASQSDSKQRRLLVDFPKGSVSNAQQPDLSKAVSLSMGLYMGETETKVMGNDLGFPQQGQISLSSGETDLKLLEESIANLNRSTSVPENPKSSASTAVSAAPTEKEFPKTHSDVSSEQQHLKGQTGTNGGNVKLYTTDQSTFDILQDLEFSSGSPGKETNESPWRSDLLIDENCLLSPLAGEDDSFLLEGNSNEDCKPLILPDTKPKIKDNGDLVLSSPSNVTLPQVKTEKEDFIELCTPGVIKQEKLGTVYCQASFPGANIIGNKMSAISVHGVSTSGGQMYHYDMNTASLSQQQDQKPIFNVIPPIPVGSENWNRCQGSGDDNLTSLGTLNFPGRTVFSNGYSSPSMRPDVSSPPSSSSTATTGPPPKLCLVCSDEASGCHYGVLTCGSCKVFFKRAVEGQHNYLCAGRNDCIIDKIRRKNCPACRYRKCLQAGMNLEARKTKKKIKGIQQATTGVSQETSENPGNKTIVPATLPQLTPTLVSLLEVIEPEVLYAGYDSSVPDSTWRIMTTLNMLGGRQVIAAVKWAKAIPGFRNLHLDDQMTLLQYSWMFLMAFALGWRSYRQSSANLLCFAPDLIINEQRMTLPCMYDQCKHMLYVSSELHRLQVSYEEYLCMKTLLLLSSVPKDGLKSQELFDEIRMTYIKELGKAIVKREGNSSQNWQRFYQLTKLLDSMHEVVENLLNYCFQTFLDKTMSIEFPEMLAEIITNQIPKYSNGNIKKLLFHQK
# Chain of Ubiquitin carboxyl-terminal hydrolase 1 (Homo sapiens) (O94782 whole entry, looked up): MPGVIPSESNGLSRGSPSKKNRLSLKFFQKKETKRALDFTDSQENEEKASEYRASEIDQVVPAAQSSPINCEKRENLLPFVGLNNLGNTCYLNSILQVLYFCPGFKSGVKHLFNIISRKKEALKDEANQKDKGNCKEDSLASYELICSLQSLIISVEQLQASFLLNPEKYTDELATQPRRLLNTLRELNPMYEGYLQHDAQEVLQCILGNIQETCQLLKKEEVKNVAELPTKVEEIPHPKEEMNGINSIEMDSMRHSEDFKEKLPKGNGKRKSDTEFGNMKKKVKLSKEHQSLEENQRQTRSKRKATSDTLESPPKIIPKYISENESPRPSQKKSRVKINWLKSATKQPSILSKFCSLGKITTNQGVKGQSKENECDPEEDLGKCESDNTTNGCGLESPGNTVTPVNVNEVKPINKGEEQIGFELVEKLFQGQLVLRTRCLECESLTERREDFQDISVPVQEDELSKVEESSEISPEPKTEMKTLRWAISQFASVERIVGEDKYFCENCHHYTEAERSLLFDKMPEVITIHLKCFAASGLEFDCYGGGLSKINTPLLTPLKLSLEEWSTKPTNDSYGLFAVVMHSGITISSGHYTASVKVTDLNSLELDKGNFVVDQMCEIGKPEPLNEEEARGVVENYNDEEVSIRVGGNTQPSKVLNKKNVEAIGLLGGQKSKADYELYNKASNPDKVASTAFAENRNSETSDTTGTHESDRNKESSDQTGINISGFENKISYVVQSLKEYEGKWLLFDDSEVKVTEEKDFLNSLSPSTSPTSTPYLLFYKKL
# Chain of Cytochrome P450 3A4 (Homo sapiens) (P08684 whole entry, looked up): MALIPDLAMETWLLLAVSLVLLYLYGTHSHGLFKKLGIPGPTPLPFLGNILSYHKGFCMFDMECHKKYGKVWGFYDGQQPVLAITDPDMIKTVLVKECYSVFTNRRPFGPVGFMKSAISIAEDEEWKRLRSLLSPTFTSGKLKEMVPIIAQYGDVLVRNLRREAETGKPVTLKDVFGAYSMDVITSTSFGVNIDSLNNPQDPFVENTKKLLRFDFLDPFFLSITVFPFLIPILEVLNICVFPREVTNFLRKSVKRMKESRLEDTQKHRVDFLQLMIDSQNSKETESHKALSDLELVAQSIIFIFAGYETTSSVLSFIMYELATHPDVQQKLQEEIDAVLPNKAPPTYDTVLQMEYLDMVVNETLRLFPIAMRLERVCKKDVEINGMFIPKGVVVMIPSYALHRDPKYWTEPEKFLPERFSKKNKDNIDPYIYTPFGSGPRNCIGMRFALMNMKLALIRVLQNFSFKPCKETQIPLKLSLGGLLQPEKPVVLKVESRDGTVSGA
# Chain of Cytochrome P450 2C19 (Homo sapiens) (P33261 whole entry, looked up): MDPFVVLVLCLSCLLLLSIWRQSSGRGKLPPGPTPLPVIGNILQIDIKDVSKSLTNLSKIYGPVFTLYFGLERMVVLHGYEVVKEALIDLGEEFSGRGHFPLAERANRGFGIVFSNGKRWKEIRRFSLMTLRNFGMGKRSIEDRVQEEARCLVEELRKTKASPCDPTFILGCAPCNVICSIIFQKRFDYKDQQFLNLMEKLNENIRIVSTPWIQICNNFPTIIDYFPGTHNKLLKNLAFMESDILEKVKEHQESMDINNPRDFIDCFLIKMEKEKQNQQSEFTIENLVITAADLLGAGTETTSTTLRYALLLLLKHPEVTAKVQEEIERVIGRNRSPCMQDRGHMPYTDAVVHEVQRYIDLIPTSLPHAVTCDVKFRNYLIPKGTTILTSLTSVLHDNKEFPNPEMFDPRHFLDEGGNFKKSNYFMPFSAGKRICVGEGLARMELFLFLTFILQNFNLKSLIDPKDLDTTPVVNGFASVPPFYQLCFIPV
# Chain of Cytochrome P450 2C9 (Homo sapiens) (P11712 whole entry, looked up): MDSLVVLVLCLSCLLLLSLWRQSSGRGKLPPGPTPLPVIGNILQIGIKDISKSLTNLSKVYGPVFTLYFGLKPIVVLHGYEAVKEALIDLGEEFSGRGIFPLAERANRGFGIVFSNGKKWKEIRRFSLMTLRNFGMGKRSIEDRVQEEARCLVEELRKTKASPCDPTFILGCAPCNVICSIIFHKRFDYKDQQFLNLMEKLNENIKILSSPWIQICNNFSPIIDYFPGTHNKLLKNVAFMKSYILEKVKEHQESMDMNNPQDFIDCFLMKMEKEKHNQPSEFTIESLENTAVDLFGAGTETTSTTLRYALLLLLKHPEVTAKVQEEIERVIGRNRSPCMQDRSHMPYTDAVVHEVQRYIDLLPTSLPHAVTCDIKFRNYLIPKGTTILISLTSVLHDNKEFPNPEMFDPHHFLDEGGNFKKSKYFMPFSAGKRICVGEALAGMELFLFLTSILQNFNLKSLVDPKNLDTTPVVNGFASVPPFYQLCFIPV
# Chain of N-terminal Xaa-Pro-Lys N-methyltransferase 1 (Homo sapiens) (Q9BV86 whole entry, looked up): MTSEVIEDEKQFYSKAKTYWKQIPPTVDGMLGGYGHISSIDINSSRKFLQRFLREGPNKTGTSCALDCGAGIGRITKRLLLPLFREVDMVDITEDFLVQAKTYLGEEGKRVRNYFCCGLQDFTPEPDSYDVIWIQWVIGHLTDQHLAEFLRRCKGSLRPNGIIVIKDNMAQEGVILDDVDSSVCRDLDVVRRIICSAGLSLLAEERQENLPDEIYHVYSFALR
structure (smiles),measurement,setting,value
Clc1ccccc1CNCC1CCC(CNCc2ccccc2Cl)CC1 (configuration not stated),Potency,[1],> 46 µM (inactive)
same,Potency,[2],> 46 µM (inactive)
same,Potency,[3],inactive
same,Potency,[4],0.794 µM (active)
same,Potency,[5],inactive
same,Potency,[6],inactive
COc1cc(/C=C(\C#N)C(N)=O)cc(CSc2nc3ccccc3s2)c1O,Potency,[7],1.26 µM (active)
same,Potency,[8],3.98 µM (active)
same,Potency,[9],inactive
same,Potency,[4],3.16 µM (active)
same,Potency,[6],inactive
Nc1ncnc2c1c(I)cn2C1OC(CO)C(O)C1O (configuration not stated),Potency,[8],inactive
same,outcome,[10],inactive
same,outcome,[11],inactive
same,Potency,[5],inactive
same,Potency,[12],0.851 µM (active)
Cc1nc2c(O)cccc2c(=O)[nH]1,Potency,[7],15.8 µM (active)
same,Potency,[1],> 46 µM (inactive)
same,Potency,[2],> 46 µM (inactive)
same,Potency,[3],inactive
same,Potency,[13],3.98 µM (active)
same,Potency,[4],0.398 µM (active)
same,Potency,[5],inactive
same,Potency,[6],inactive
CN1CCN(CCC=C2c3ccccc3Sc3ccc(S(=O)(=O)N(C)C)cc32)CC1,"activity change, negative = inhibition",[14]; at 38 µM (top of the series),18.8% (inactive)
same,Potency,[7],inactive
same,Potency,[9],inactive
same,outcome,[10],inactive
same,outcome,[11],inactive
same,Potency,[5],inactive
same,Potency,[15],10 µM (active)
O=C(O)c1ccc2c3c1cccc3c(=O)n1c3ccccc3nc21,Potency,[7],15.8 µM (active)
same,Potency,[1],> 46 µM (inactive)
same,Potency,[13],0.158 µM (active)
same,Potency,[4],3.98 µM (active)
same,Potency,[5],inactive
same,Potency,[6],inactive
same,"parasite growth, % of DMSO control",[16],91.8%
same,"parasite growth remaining, % of DMSO control (lower = more inhibition)",[17],97.7%
same,"parasite growth, % of control (lower = inhibition)",[18],85.8%
same,"growth, % of control",[19],60.1%
CS(=O)(=O)CCNCc1nc(-c2ccc3ncnc(Nc4ccc(OCc5cccc(F)c5)c(Cl)c4)c3c2)cs1,Potency,[8],2.51 µM (active)
same,Potency,[9],inactive
C=C1C(=O)O[C@H]2[C@H]1CC/C(C)=C\CC[C@@]1(C)O[C@@H]21,Potency,[15],inactive
CCOC(=O)CCC(=O)O[C@H]1[C@H](O[C@@H]2[C@@H](C)[C@H](O[C@H]3C[C@@](C)(OC)[C@@H](O)[C@H](C)O3)[C@@H](C)C(=O)O[C@H](CC)[C@@](C)(O)[C@H](O)[C@@H](C)C(=O)[C@H](C)C[C@@]2(C)O)O[C@H](C)C[C@@H]1N(C)C,"activity change, negative = inhibition",[14]; at 17.2 µM (top of the series),-0.678% (inactive)
same,Potency,[1],> 20.6 µM (inactive)
Cn1cc(C2=C(c3cn(CCCSC(=N)N)c4ccccc34)C(=O)NC2=O)c2ccccc21,Potency,[9],inactive
same,Potency,[12],6.02 µM (active)
CC1(C)N=C(N)N=C(N)N1c1ccc(Cl)cc1,"parasite growth, % of DMSO control",[16],5.76%
same,"parasite growth remaining, % of DMSO control (lower = more inhibition)",[17],13.5%
same,"parasite growth, % of control (lower = inhibition)",[18],19.9%
same,"growth, % of control",[19],2.49%
C=CC(=O)c1ccc2ccccc2c1,Potency,[8],25.1 µM (active)
same,Potency,[9],inactive
COc1cc(OC)c2ccc(=O)oc2c1,Potency,[8],31.6 µM (active)
same,Potency,[9],inactive
same,outcome,[10],inactive
same,outcome,[11],inactive
same,"activity change, negative = inhibition",[20]; at 57.5 µM (top of the series),13.4% (inactive)
same,max response,[20]; measured here: cell count channel max response,9.58%
same,max response,[20]; measured here: lipid channel max response,25.2%
same,Potency,[5],inactive
